The full data set covers some 7,900 targets. This sample favours those with a hit. About 0.6% of all pairs of compound and target were hits. Unmarked numbers belong to inactive results.

Sequence of UniProt P32019 (P32019 whole entry, looked up): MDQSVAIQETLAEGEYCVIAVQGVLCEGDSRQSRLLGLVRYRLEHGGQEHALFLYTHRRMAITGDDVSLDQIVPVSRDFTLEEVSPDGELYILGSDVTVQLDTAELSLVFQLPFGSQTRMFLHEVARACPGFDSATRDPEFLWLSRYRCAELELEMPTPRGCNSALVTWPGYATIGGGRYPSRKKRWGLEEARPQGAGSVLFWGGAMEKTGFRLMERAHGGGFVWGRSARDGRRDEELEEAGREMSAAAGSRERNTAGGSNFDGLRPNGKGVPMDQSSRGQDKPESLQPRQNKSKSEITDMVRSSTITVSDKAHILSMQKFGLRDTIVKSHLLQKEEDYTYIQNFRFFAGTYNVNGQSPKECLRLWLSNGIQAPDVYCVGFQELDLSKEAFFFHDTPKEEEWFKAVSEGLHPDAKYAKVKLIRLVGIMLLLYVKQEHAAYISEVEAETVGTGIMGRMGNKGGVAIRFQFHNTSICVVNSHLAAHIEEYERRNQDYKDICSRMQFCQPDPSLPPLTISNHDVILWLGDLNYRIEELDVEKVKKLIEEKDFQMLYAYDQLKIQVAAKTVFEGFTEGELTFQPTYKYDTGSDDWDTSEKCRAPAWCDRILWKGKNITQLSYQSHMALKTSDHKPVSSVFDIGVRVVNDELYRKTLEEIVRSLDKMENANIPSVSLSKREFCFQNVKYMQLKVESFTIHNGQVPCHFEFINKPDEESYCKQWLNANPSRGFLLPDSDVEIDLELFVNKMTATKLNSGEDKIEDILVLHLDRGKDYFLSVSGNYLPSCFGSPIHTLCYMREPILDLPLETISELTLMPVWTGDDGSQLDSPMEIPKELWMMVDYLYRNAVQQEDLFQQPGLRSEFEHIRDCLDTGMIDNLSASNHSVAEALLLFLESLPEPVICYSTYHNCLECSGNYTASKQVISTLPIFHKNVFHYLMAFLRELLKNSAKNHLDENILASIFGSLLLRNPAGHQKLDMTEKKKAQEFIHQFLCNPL
Sequence of UniProt Q12906 (Q12906 whole entry, looked up): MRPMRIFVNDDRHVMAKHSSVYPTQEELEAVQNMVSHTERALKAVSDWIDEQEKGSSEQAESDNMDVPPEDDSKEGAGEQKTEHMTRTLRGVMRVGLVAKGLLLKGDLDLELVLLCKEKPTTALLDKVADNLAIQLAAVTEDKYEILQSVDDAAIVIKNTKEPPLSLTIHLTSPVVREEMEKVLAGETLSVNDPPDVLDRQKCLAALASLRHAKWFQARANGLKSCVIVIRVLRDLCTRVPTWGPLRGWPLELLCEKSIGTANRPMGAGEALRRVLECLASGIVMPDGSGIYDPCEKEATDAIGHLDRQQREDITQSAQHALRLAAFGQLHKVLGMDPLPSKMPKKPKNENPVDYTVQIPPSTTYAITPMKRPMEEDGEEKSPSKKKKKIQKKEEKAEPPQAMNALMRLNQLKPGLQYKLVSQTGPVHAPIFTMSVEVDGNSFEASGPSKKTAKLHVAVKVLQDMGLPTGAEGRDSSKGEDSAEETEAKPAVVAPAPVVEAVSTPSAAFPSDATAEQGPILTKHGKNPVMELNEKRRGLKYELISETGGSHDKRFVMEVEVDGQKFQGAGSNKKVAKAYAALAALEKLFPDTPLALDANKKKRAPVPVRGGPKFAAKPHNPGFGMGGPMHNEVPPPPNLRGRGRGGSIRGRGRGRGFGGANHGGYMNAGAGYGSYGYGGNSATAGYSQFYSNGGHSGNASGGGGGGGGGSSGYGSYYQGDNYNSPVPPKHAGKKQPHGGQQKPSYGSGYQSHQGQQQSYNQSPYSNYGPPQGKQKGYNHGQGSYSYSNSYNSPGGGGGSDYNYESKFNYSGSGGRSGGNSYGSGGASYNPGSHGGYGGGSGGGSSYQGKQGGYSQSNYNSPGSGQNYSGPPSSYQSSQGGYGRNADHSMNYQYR
Sequence of UniProt Q8IYU8 (Q8IYU8 whole entry, looked up): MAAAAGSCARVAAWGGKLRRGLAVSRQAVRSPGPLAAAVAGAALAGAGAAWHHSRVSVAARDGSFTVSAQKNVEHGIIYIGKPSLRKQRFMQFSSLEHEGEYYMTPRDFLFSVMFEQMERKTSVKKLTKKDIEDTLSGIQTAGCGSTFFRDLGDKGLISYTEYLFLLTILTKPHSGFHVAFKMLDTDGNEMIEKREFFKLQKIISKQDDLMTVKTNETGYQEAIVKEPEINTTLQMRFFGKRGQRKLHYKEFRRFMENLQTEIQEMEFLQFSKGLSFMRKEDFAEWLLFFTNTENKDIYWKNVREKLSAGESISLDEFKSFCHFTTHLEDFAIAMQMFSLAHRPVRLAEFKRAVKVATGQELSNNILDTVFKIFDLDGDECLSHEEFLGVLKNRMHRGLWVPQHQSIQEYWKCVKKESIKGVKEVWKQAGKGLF
Sequence of UniProt Q9NQG6 (Q9NQG6 whole entry, looked up): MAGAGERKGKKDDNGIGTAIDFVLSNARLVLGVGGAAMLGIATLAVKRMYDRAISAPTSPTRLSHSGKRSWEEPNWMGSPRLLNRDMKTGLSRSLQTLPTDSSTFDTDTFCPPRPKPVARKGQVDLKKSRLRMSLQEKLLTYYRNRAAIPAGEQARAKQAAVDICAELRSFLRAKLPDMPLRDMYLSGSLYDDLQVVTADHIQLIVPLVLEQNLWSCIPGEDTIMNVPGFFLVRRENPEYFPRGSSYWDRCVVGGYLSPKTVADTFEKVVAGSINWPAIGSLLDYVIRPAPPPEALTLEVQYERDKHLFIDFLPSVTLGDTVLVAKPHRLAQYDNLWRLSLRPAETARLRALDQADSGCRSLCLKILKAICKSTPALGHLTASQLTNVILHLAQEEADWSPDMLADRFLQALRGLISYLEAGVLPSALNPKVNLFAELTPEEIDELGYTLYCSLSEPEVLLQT
Sequence of UniProt Q9NQ29 (Q9NQ29 whole entry, looked up): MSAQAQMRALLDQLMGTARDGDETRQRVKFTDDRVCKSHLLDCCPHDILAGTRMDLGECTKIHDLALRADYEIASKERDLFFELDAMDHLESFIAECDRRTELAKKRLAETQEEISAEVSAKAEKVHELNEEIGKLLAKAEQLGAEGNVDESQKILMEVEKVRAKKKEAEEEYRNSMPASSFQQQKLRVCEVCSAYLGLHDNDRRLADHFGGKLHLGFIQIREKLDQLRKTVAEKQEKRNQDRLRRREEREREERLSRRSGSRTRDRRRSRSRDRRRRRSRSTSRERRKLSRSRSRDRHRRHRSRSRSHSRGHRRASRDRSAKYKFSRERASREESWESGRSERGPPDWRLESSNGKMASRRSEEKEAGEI
Sequence of UniProt Q9UBF1 (Q9UBF1 whole entry, looked up): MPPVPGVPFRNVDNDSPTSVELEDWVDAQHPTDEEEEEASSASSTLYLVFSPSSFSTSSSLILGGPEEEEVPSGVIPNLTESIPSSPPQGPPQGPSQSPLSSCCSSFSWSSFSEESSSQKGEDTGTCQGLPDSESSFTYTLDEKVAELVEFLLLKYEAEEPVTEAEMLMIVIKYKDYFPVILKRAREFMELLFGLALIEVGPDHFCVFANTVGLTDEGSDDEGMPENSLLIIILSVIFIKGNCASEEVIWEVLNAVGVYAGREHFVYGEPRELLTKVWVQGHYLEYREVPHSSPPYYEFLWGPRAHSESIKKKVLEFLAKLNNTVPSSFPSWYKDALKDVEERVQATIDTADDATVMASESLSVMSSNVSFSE
Sequence of UniProt O95372 (O95372 whole entry, looked up): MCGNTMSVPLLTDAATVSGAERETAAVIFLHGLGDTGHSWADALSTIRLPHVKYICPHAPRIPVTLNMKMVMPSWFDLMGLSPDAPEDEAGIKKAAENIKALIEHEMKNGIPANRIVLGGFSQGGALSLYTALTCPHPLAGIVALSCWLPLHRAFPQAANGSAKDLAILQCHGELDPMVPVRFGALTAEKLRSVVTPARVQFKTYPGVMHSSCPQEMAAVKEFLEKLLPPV
Sequence of UniProt Q7L2J0 (Q7L2J0 whole entry, looked up): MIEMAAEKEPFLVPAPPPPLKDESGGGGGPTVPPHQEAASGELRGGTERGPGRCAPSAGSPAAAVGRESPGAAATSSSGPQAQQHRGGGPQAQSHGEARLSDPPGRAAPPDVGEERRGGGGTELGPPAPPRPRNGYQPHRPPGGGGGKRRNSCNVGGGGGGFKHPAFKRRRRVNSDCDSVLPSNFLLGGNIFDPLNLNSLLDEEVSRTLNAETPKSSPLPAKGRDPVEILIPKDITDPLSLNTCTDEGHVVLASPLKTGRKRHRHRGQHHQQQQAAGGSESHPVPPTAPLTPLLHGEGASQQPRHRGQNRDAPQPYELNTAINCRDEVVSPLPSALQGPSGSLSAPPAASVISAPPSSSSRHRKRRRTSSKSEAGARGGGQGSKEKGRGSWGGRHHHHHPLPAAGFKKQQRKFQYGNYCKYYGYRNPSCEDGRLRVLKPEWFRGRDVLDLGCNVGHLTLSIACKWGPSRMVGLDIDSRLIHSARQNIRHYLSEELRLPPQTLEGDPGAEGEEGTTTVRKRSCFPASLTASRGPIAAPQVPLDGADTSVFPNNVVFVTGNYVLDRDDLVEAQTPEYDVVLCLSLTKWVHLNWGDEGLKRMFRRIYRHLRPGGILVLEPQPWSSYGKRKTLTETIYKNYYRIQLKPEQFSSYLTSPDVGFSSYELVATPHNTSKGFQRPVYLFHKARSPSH
Sequence of UniProt Q9H6V9 (Q9H6V9 whole entry, looked up): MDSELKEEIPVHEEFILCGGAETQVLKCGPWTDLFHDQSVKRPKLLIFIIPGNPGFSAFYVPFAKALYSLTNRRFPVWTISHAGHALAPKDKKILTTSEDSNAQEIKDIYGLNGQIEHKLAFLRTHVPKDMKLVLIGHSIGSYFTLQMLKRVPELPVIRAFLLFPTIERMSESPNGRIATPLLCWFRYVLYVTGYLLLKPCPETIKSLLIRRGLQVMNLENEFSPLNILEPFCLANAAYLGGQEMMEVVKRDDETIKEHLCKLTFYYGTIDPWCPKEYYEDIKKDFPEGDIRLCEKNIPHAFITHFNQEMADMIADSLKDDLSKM
Sequence of UniProt Q13257 (Q13257 whole entry, looked up): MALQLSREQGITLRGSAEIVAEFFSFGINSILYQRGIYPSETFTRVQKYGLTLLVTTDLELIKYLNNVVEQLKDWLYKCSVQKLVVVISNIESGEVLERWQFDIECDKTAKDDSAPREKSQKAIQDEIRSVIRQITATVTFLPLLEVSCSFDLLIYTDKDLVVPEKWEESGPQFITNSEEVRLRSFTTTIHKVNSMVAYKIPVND

Compound in the first assay: C[C@H](Nc1ncnc2nc[nH]c12)c1cc2cccc(Cl)c2c(=O)n1-c1ccccc1 [duvelisib]
Description: log2 fold change, soluble protein after heating vs DMSO (PISA); higher = thermal stabilisation; K562 cells, 10 uM, 30 min; active = over 0.2 and 3.5 SD of the protein, either way, in both replicates (recomputed). The essentials:
(§1)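 Aliquots of K562 cells (2×10^6 cells/mL) treated with 10 μM compound for 30 min were heated for 3 min over 48°C-58°C. After pooling and extraction in PBS with 0.5% NP-40 at 4°C, soluble protein from a 21,000xg, 90 min spin was quantified by TMTpro 16plex LC-MS/MS with channel sums equalised. Thermal stability is expressed against control samples, from duplicates, as a log2 fold change.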
As to MIEF1 (UniProt Q9NQG6), the log2 fold change is 0.096.

For LDAH isoform 2 (UniProt Q9H6V9), the log2 fold change is 0.001.

For the target MAPKAPK2 (UniProt P49137), the log2 fold change is 0.006.

LIAS (UniProt O43766): the log2 fold change is 0.043.

In the case of MFSD5 isoform 2 (UniProt Q6N075), the log2 fold change is 0.112.

Take LARP4B (UniProt Q92615): the log2 fold change was -0.029.

Regarding LAMP2 (UniProt P13473), the log2 fold change was 0.072.

Consider MAGEC2 (UniProt Q9UBF1), for which the log2 fold change is 0.043.

As for IGFBP4 (UniProt P22692), the log2 fold change was 0.02.

For the target ILF3 isoform 7 (UniProt Q12906), the log2 fold change is -0.092.

As to LTV1 (UniProt Q96GA3), the log2 fold change is -0.087.

Regarding MICU2 (UniProt Q8IYU8), the log2 fold change was -0.045.

As to MCUR1 (UniProt Q96AQ8), the log2 fold change is 0.06.

For the target KDM1A isoform 2 (UniProt O60341), the log2 fold change is 0.025.

As for LEMD2 (UniProt Q8NC56), the log2 fold change was -0.016.

Regarding LRRFIP1 (UniProt Q32MZ4), the log2 fold change was 0.011.

As for LPIN1 isoform 7 (UniProt Q14693), the log2 fold change is -0.052.

Turning to MFN1 (UniProt Q8IWA4), the log2 fold change is 0.037.

Turning to KIF1B isoform 4 (UniProt O60333), the log2 fold change is 0.011.

With MFGE8 (UniProt Q08431), the log2 fold change was -0.052.

As to MCCC2 (UniProt Q9HCC0), the log2 fold change is 0.054.

On to MICU1 isoform 3 (UniProt Q9BPX6), for which the log2 fold change was -0.04.

As for LARP1 (UniProt Q6PKG0), the log2 fold change is -0.121.

With MEPCE (UniProt Q7L2J0), the log2 fold change is -0.005.

As to MAD2L1 (UniProt Q13257), the log2 fold change was 0.024.

As to KCTD2 (UniProt Q14681), the log2 fold change is 0.211.

For the target LYPLA2 (UniProt O95372), the log2 fold change was 0.189.

Consider INPP5B (UniProt P32019), for which the log2 fold change was -0.045.

As for IPO11 isoform 2 (UniProt Q9UI26), the log2 fold change was 0.041.

Regarding MARCKS (UniProt P29966), the log2 fold change was 0.006.

With KIF2C (UniProt Q99661), the log2 fold change was -0.048.

In the case of LPCAT3 (UniProt Q6P1A2), the log2 fold change was -0.035.

KTN1 (UniProt Q86UP2): the log2 fold change was -0.027.

For MIF (UniProt P14174), the log2 fold change was 0.197.

As for LUC7L3 (UniProt O95232), the log2 fold change is -0.001.

With LUC7L (UniProt Q9NQ29), the log2 fold change was -0.042.

Consider KPNA1 (UniProt P52294), for which the log2 fold change was 0.047.

In the case of KSR1 (UniProt Q8IVT5), the log2 fold change was 0.031.

MAP2K2 (UniProt P36507): the log2 fold change was 0.02.

Compound in the next assay: Cc1cc(Nc2cc(CN3CCOCC3)c3nc(C)c(Cc4ccc(Cl)cc4F)n3n2)n[nH]1 [gandotinib]
The assay is described as above. Put shortly:
as §1
Regarding MIEF1 (UniProt Q9NQG6), the log2 fold change is 0.095.

Regarding LDAH isoform 2 (UniProt Q9H6V9), the log2 fold change is -0.001.

As for MAPKAPK2 (UniProt P49137), the log2 fold change is -0.066.

Consider LIAS (UniProt O43766), for which the log2 fold change is 0.086.

Turning to MFSD5 isoform 2 (UniProt Q6N075), the log2 fold change was -0.045.

As to LARP4B (UniProt Q92615), the log2 fold change is -0.029.

For the target LAMP2 (UniProt P13473), the log2 fold change was -0.104.

Consider MAGEC2 (UniProt Q9UBF1), for which the log2 fold change was 0.055.

In the case of IGFBP4 (UniProt P22692), the log2 fold change was -0.229.

Take ILF3 isoform 7 (UniProt Q12906): the log2 fold change is 0.1.

Take LTV1 (UniProt Q96GA3): the log2 fold change was 0.199.

MICU2 (UniProt Q8IYU8): the log2 fold change was -0.062.

Turning to MCUR1 (UniProt Q96AQ8), the log2 fold change was -0.021.

As to KDM1A isoform 2 (UniProt O60341), the log2 fold change is 0.014.

With LEMD2 (UniProt Q8NC56), the log2 fold change is -0.17.

As to LRRFIP1 (UniProt Q32MZ4), the log2 fold change is 0.056.

Take LPIN1 isoform 7 (UniProt Q14693): the log2 fold change is -0.079.

With MFN1 (UniProt Q8IWA4), the log2 fold change was 0.025.

For KIF1B isoform 4 (UniProt O60333), the log2 fold change is -0.043.

On to MFGE8 (UniProt Q08431), for which the log2 fold change was -0.015.

In the case of MCCC2 (UniProt Q9HCC0), the log2 fold change was 0.051.

Regarding MICU1 isoform 3 (UniProt Q9BPX6), the log2 fold change is -0.128.

LARP1 (UniProt Q6PKG0): the log2 fold change is 0.026.

For MEPCE (UniProt Q7L2J0), the log2 fold change is -0.051.

With MAD2L1 (UniProt Q13257), the log2 fold change is -0.139.

Take KCTD2 (UniProt Q14681): the log2 fold change was 0.355.

In the case of LYPLA2 (UniProt O95372), the log2 fold change was -0.094.

For the target INPP5B (UniProt P32019), the log2 fold change was 0.017.

As for IPO11 isoform 2 (UniProt Q9UI26), the log2 fold change is -0.076.

For MARCKS (UniProt P29966), the log2 fold change is 0.234.

For the target KIF2C (UniProt Q99661), the log2 fold change was -0.065.

Regarding LPCAT3 (UniProt Q6P1A2), the log2 fold change was -0.167.

KTN1 (UniProt Q86UP2): the log2 fold change is -0.047.

On to MIF (UniProt P14174), for which the log2 fold change is 0.079.

With LUC7L3 (UniProt O95232), the log2 fold change is 0.065.

Regarding LUC7L (UniProt Q9NQ29), the log2 fold change is 0.199.

As for KPNA1 (UniProt P52294), the log2 fold change is 0.01.

Regarding KSR1 (UniProt Q8IVT5), the log2 fold change is -0.067.

In the case of MAP2K2 (UniProt P36507), the log2 fold change was -0.069.

The values above are taken from the supplement of paper PMC10849652.
